Anthrax LF inh2: Bacillus anthracis LF protease inhibitors, primary screen, biochemical, multiplex microsphere, MLPCN library; Lethal factor (Bacillus anthracis), P15917; multiplex microsphere protease cleavage assay; inhibition, % at 10 µM; hit rate 0.12% among 360,000
MazF activator: activators of E. coli MazEF toxin-antitoxin RNase, primary screen, biochemical, fluorescence, uHTS. hit rate 0.32% among 350,000. FAM/BHQ RNA-DNA oligo cleavage fluorescence, 5 h. activation, % at 20 µM. AID 504720, 2011. Endoribonuclease toxin MazF (Escherichia coli (strain K12)), P0AE70; in the data active = activation above about 50%
Autofluor counter: flagged as autofluorescent in microsphere protease counterscreen | compound autofluorescence counterscreen, microsphere flow cytometry; active compounds read high | fluorescence intensity (test concentration not listed) | hit rate 3.1% among 360,000; in the data active = fluorescence intensity above about 16000; inconclusive = no clear call, values can overlap the other calls
BoNT A protease: BoNT/A light chain protease inhibitors, primary screen, biochemical, flow cytometry, MLPCN library. AID 588499, 2011. multiplex microsphere protease substrate cleavage. hit rate 0.17% among 360,000. inhibition, % at 10 µM. Botulinum neurotoxin type A light chain protease (Clostridium botulinum A str. ATCC 3502)
BoNT-F LC inh: BoNT/F light chain protease inhibitors, primary screen, biochemical, flow cytometry, MLPCN library | Botulinum neurotoxin type F light chain protease (Clostridium botulinum) | Multiplex microsphere protease cleavage assay | inhibition, % at 10 µM | hit rate 0.22% among 360,000; in the data active = inhibition above about 35%, passing the limit was not always enough; inconclusive = no clear call, values can overlap the other calls
Numbers stand for hits; 0 = inactive; ? = inconclusive; - = no result given. Compounds with a hit are over-represented: about 3.6% of the library has one in this group of screens. Cut-off read from the data, not from the text of the source, unless noted: active = inhibition above about 30%; inconclusive = no clear call, values can overlap the other calls; inactive = below that.

SMILES	Anthrax LF inh2	MazF activator	Autofluor counter	BoNT A protease	BoNT-F LC inh
O=C(NC(NC(=S)N1CCOCC1)C(Cl)(Cl)Cl)c1cccc2ccccc12 (centres undefined)	0	0	0	0	0
Cc1ccc(NC(=O)c2ccc(-n3cncn3)c([N+](=O)[O-])c2)cc1	0	0	0	0	0
CCN1CCN(c2nc(-c3ccccn3)nc3ccccc23)CC1	0	0	24768	0	0
COc1cc(OC)c(C2C(C(=O)Nc3ccc(C)cc3C)=C(C)Nc3ncnn32)cc1OC (centres undefined)	0	0	23198	0	0
COc1ccc(OC)c(C2C3=C(COC3=O)Nc3cc4c(cc32)OCO4)c1 (centres undefined)	0	0	19754	0	0
O=[N+]([O-])c1ccc(-c2nc(Nc3cccc(O)c3)c3ccccc3n2)cc1	0	123.2	0	0	0
COc1ccc(C2NC(=O)C(C)S2)cc1 (centres undefined)	0	0	24997	0	0
Cc1cccc(N(CC(=O)NC(C)C)C(=O)CCC(=O)Nc2nccs2)c1	0	0	0	0	0
C=CCn1c(SCC(=O)NCC2CCCO2)nc2scc(-c3ccco3)c2c1=O (centres undefined)	0	0	22083	?	0
O=C(NCCCCCCNC(=O)c1ccc(Br)s1)c1ccc(Br)s1	0	0	23002	0	0
O=C(O)c1cccc(S(=O)(=O)N2CCN(S(=O)(=O)c3ccc4ccccc4c3)CC2)c1	0	0	0	0	0
Cc1cc(C)cc(N(C(C)C(=O)NCCC2=CCCCC2)S(C)(=O)=O)c1 (centres undefined)	0	0	23149	0	0
CC(C)C(=O)Nc1ccc(C(=O)NNC(=O)NC2CCCCC2)cc1	0	0	17675	?	0
CCCCCCCCC(=O)NNC(=O)c1c(O)c2ccccc2n(CC)c1=O	0	0	0	0	39.3
Cn1c(SCCOc2cccc(Cl)c2)nnc1-c1ccncc1	0	0	0	0	0
Cc1nnc2ccc(N3CCC4(CC3)OCCO4)nn12	0	0	23146	?	0
COCCNC(=O)CSc1nc2nc(C)cc(C)n2n1	0	0	22346	0	0
Nc1ccc(C(=O)Nc2nc3ccccc3s2)cc1	0	0	0	0	0
CCc1ccc(NC(=O)C(C)Sc2nnc(CN3CCCC3)o2)cc1 (centres undefined)	0	0	0	0	0
O=C(Cc1cccs1)N1CCN(c2ccc(F)cc2)CC1	0	0	0	0	0
O=c1[nH]c(C2CCCN(S(=O)(=O)c3ccccc3)C2)nc2c1nnn2Cc1ccccc1Br (centres undefined)	0	0	0	0	0
O=C(NC1CCCCCC1)c1ccc(-n2cnnc2)cc1	0	0	0	0	0
Cc1cc(N(CCO)CCO)ccc1C(c1ccc(N(CCO)CCO)cc1C)c1ccccc1Cl	0	0	0	0	0
COc1ccccc1C(=O)NC(C)C(c1cccs1)N1CCN(C)CC1 (centres undefined)	0	0	23363	0	0
c1ccc2[nH]c(NCCCN3CCOCC3)nc2c1	0	0	24547	?	0
SMILES	Anthrax LF inh2	MazF activator	Autofluor counter	BoNT A protease	BoNT-F LC inh
CCC1CCCCN1S(=O)(=O)c1ccc(-n2cnnn2)c(C)c1 (centres undefined)	0	0	0	0	0
Cc1ccc(S(=O)(=O)Nc2ccc(NC(=O)CN3CCCCC3)c(Cl)c2)cc1	0	0	19818	0	0
CN(N=Cc1cccc2cccnc12)c1ccc([N+](=O)[O-])cc1[N+](=O)[O-]	0	935	0	0	0
Cc1ccccc1Cc1c(C)nc2nc(SCC(=O)NCc3ccco3)nn2c1C	0	0	0	0	0
CC(=O)c1cc(C)ccc1OC(=O)c1ccncc1	0	0	0	0	?
COC(=O)COn1c(-n2nc(C)cc2C)nc2ccccc2c1=O	0	0	22312	0	0
Cc1ccc2c(c1)[C@H]1[C@H](CO2)[C@H](c2ccccc2)[C@]2(C)C(=O)N(C)CC(=O)N12	0	0	0	0	0
CC(NS(=O)(=O)c1ccc(F)cc1)C(c1cccs1)N1CCN(C)CC1 (centres undefined)	0	0	24274	0	0
O=C1CCCN1CN(C(=O)c1ccc2c(c1)OCO2)c1ccc(F)cc1	0	0	21432	?	0
CS(=O)(=O)Nc1ccc(C(=O)NC2CCCCC2)cc1	0	0	0	0	0
O=C(/C=C/c1ccco1)N(Cc1cccc(F)c1)C1CCS(=O)(=O)C1 (centres undefined)	0	0	0	0	0
COc1ccccc1NC(=O)CN(Cc1ccco1)C(=O)c1cccs1	0	0	23213	0	0
CC1CCCN(C(=O)c2cc(F)c(F)cc2Cl)C1 (centres undefined)	0	0	22587	0	0
CN1CCC(OC(=O)c2ccco2)CC1	0	0	0	0	0
CC1=C(CC(=O)NCC(=O)NCC(=O)O)c2cc(F)ccc2/C1=C/c1ccc(S(C)=O)cc1 (centres undefined)	0	0	0	0	0
O=C(Nc1ccc(N2CCCCC2)cc1)c1ccc2c(c1)OCCO2	0	0	23082	?	0
CCOCCCNC(=O)c1c(C)[nH]c(C(=O)OCC)c1C	0	0	16166	0	0
O=c1oc2ccccc2c(N2CCC(c3ccccc3)CC2)c1[N+](=O)[O-]	0	0	0	0	0
C=CCn1c(=O)c2ccccc2n2c(SC(C)C(N)=O)nnc12 (centres undefined)	0	0	0	0	0
Cc1ccc(Cc2c(-c3cccc(Cl)c3)nc3c4ccccc4ccn23)cc1	0	-	0	0	0
Cc1ccc(CSc2nnc(-c3ccccn3)n2C)cc1	0	0	0	0	0
COc1cccc(N2CCc3c(C)nc4ccc(Cl)cc4c32)c1	0	0	0	0	0
O=C(Nc1ccc(Cl)cc1)C(c1ccccc1)N(CCO)CCO (centres undefined)	0	0	20747	0	0
Cc1ccc(NC(=S)N(CCCN2CCOCC2)Cc2ccccn2)cc1	0	0	0	0	0
COCCCN1C(=O)C(CC(=O)NCCN2CCOCC2)CC(C(=O)N(C(C)C)C(C)C)=C1C (centres undefined)	0	-	0	0	0
SMILES	Anthrax LF inh2	MazF activator	Autofluor counter	BoNT A protease	BoNT-F LC inh
CN(CC(=O)Nc1ccccc1Cl)C(=O)Cn1cc(C(F)(F)F)ccc1=O	-	0	-	-	-
COc1ccc2sc(NC(=O)CC(C)C)nc2c1	0	0	20332	0	0
Cc1cccc(OCc2nc(-c3nonc3N)no2)c1C	0	0	22795	?	0
O=C(c1cccc(C(F)(F)F)c1)N1CCC(O)(CS(=O)(=O)Cc2ccc(Cl)cc2)CC1	0	0	17295	0	0
CC1CCCCC1N1CN=C(Nc2nc3ccccc3s2)NC1 (centres undefined)	0	0	23381	0	0
Cc1cc(C)c(CSc2ncc(-c3ccc([N+](=O)[O-])cc3)[nH]2)c(C)c1	0	76	0	0	0

From PubChem BioAssay
